Data on 105 sequences can be found in PubChem BioAssay AID1347423 (Functional Genomics Laboratory (NCATS/FGL), 2020).

Screen size: about 52,000 sequences; about 210 (0.4%) were called active. The full list was thinned out, with actives kept by preference. Values without a mark were called inactive.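 Rule for the calls: active = gene whose silencing raises cell survival under the drug, median off-target-corrected z-score across its silencing RNAs 2 or more; inactive = the rest.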

This test is described as follows: Resistance to Poly (ADP-Ribose) Polymerase inhibitor: Gene Identification via Genome-wide siRNA Screen. The conditions noted are these: mouse BRCA2 R2336H ES cells, olaparib, CellTiter-Glo viability; stronger effect = higher value. In a few lines:
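Genome-wide siRNA screen (3 siRNAs/gene, 20 nM) in mouse ES cells carrying hypomorphic BRCA2 R2336H; olaparib 500 nM added 48 h post-transfection, CellTiter-Glo viability 72 h later. Normalized to plate-median negative control; MAD z-scores, gene median, seed-adjusted.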
A general note: ATP-based viability assays read luminescence as a measure of living cells.
Take CGAAGCUAAAGGAUAUAGATT against 1110025H10Rik: the z-score is 0.236.
In the case of GGAACAUUACCAUCAAGCUTT against Eif2s3x it was -2.52; in that of GCCCUUUGGAUAACAGUGATT against Sufu, -0.968.
In the case of GGCUAUGCAGCAUAUUAUATT against Ndufa1 it was -0.819.
In the case of CCUUGUACACGGAUUGAAUTT against Itga6, the z-score is 2.44 (active).
Consider GGUAGAGGUUAAGACGAUCTT against C330023D02Rik, for which the z-score was -0.997.
The figure for CCCAGCUAUGCGAUCUUAATT against 1300003B13Rik is -1.51; for GGGUUUCUGUUUGAUUCCATT against Gria1 it is 1.91 (active); for GGUUUCCAUGGUAACGUGGTT against Tns it is 1.17.
The figure for “GGAUGUUCAUCUAUUUCUUTT against Mja1l” is -0.191.
The figure for GCAAGUGGUAAUGGUGACCTT against Tex15 is -0.249.
For CGGGAACUCACCGAAAAGATT against 4921521N14Rik, the z-score was 0.566.
The figure for GGAAGAAAUAGAUGAGAAUTT against Tnmd is 0.737; for GGACAAACAUUGGAUUGAUTT against 0610009C03Rik it is 0.453; for GGAAAGUGGUUUUGUCCACTT against Ing5 it is 1.74.
Consider GCGGCAGAUCUUCGAUUUCTT against 2610200G18Rik, for which the z-score is -0.616.
In the case of “GGGCCUUUGGAUGUUGCUATT against Abcc10” it was 1.24; in that of CGAAAGUUACUCAUAGAGATT against Itga6, 0.364 (active).
As to GGAUCUCUGUUUCUCAAAATT against Slc19a3, the z-score is 0.771.
In the case of CCUUCUGUAGUUGGAAUCATT against 1110038F21Rik it was -0.558.
The figure for GGCCCACCUAUUUCAUCUCTT against Actl7b is 0.808.
On to GGCAGCGCAAUGGAUUAGUTT against Chrng, for which the z-score was 1.99 (active).
The figure for CCGAAAUAAGGCUAGCUCATT against Rfxdc1 is 1.33; for GGACACUUAGCAGCAAAGGTT against Lsm7 it is -1.42.
On to GGUGAUACGUAUUUUUUAGTT against 2700050F09Rik, for which the z-score was 1.03 (active).
The figure for “GGUUGAACCCACUCUGCAATT against Olfr1113” is -2.16; for GGGAUCCGAAUUCUGACCATT against 2010305C02Rik it is 1.23; for “GUUGAGGAUAACAUUGAACTT against MGC102419” it is -0.623.
Regarding “CCCUUGGAGGAAGCUAACUTT against Pde2a”, the z-score is 1.27 (active).
Consider GGUUGUGGAACUAGAAUAUTT against Wdr12, for which the z-score was -1.25.
Take GGAAGAAUUGAACCACAGGTT against Papolg: the z-score is 0.756.
For CCACCAUCAAAUAUAACUATT against 9930021J03Rik, the z-score was 0.126.
The figure for GGAAACCAGACUUUCCCUATT against V1ra5 is -0.806.
GGAACAGUCUGAAAUACACTT against Usp18: the z-score was 0.039 (active).
On to GGCUUUGUGCUAAAAAAAATT against Pgm2l1, for which the z-score is 0.12.
The figure for GGAAGAGAGAUGGAAAAAATT against Gcnt1 is -0.555.
For GCGGAUUUAGUGGCUGGCUTT against Opn5, the z-score was -2.04.
In the case of CCUCUAGUAAAGAAAUAGATT against 2610019N13Rik it was -2.5; in that of GGAGCAAUGUUGUCACAACTT against Fbln1, -0.548.
In the case of GGAAGUUUCUGAAUGCUGUTT against Klrd1 it was 2.01 (active).
The figure for “GCUAGGAAGAGAGUGAUCUTT against Alg1” is -0.838; for CGAUGAAAUCAUCACUAUCTT against Cyfip1 it is -0.619; for CGUUUUCCACAAAGCAAAATT against Olfr1465 it is 0.0226.
Take CCAUCUAUGAUCCCAGAGCTT against Fbxw9: the z-score was 0.241.
As to GGACAUAAAAGACUUAAAGTT against Actr8, the z-score was 3.83 (active).
In the case of GACAAGACAAGUUUUGGUATT against Elmo1 it was -0.497; in that of CCUCGUUCAUACGACAGAATT against BC062951, -0.447.
The figure for GCGGCAUAAGUCCAAGCACTT against Crk7 is -1.76; for GAGUCCCUUGGCAGCUCAUTT against Klra8 it is -0.753.
In the case of GGACCACCUAAGUUUAAGCTT against Pde6g it was 2.55 (active).
For CCAGUUGGAAAUAUGACGATT against 2510002A14Rik, the z-score is 0.99.
In the case of “CCCGGAACUUAACUCUGUATT against LOC381438” it was -0.264.
The figure for GCCUCACAACUCUUACACCTT against Ptprc is 0.888; for “GCCUAAAAAAUCUCUGUGATT against Zswim3” it is -1.39.
The figure for “GCUCUCACACCCUUAUGUATT against Sdfr1” is -1.45; for CCAAACUUACAAAUAUGCGTT against Sgpp1 it is 3.3 (active); for CCGUGCCAAUAGUUCUGCUTT against Dpp4 it is 0.286.
In the case of “GCUCAACAGACUCUGUACUTT against Igsf4d”, the z-score was 2.89.
The figure for GCUACAAUAUGACAAGUGUTT against Adamts5 is 2.82 (active); for GGUGAAGCUGAAACAACAUTT against BC020002 it is 0.323.
In the case of GGAUGAUACUUCAUUACACTT against Ankrd12 it was -0.613.
For the sequence GGUGAUCAAUCCUCUAAUATT against Cri2, the z-score was 3.03.
Turning to “GGAGUUGAUCAAGACAGAGTT against S100a5”, the z-score is -0.443.
The figure for CCAUAUCCGUAGGUAUAUCTT against Htr2a is 1.02.
As to GCCUUUAUAGUCUUAAGCATT against 2810475A17Rik, the z-score was -1.55.
The figure for GGAAGAGGUUGAGAUCCAATT against Pogk is 0.561.
As for GGAGGUGUUGAACAAGUGCTT against 1700008P20Rik, the z-score was -1.32.
Consider CCAGAAACAUACGAAGAUUTT against Khdrbs1, for which the z-score was 2.31 (active).
In the case of “GGACAUUCGUGGUUCCAUCTT against 4833412N02Rik” it was 0.546.
For the sequence GGAAGAUGUCCAAACCCGCTT against Tm4sf7, the z-score is 0.167.
In the case of GGCUGUCUUGAUUUUGAUUTT against C3ar1, the z-score is -0.0188.
For CCCUGUACACACCUAAAAATT against D10Ertd438e, the z-score is 1.39.
Turning to GGUAUUCUCUAAGAAGGAGTT against Ccbl1, the z-score was -0.635.
As for GCGUAUCCCAGAUAUCCGATT against BC064033, the z-score is 0.0741.
Regarding GCACGUGGGCUAUUCCUACTT against Gria1, the z-score is 2.78 (active).
As for GUCUGUAUUCCUAGAUUCCTT against Olfr794, the z-score is 0.287.
The figure for CCUUCAAUUUCAGUUCAGATT against Olfr1388 is 0.422; for “GGAAGGAAGAGAAAAACAATT against D11Ertd730e” it is -1.34.
For CCCAUUAUUGGCACUACAATT against LOC434285, the z-score was -0.98.
In the case of “CCAAUUCUCGAAUCAUUGCTT against Olfr561” it was -0.382; in that of GGGUAACAGUGGUGAACCUTT against Col1a1, -1.52.
In the case of GCUUUUACAAGACCUGUUCTT against Pde2a, the z-score was 1.02 (active).
In the case of GCCCAAACUCAAGCAAGUCTT against Trpm3 it was -2.79; in that of GGUCAUACACUUCUGCACATT against C330006K01Rik, 1.27.
The figure for GGCCUUGAGGCUAUUCAUGTT against Stk16 is 0.0229.
The figure for GGAGCCGAGUACAACAUCATT against Galgt1 is 0.763.
Turning to “CCGACGUGCAUGGAGAAAATT against 1700030J22Rik”, the z-score was -1.71.
The figure for “GGACCUCAGCGAAGACAAUTT against BC034097” is 2.03 (active).
Regarding GGGCUAUGUGCUCUUUUGUTT against Edg6, the z-score was 0.487.
As to GGCCUUGGGAAGGAAAGAGTT against Mospd1, the z-score is -1.74.
For CGGCCUAUCUCUUGGUUUATT against Usp18, the z-score was 2.69 (active).
In the case of GGUCAAUUCCCAUACCCUGTT against Trfr2 it was 0.815; in that of GGAGAUGGCUUCUCUCUCGTT against Rarg, 1.37 (active); in that of GGGCGACACAAGGUUUUUGTT against Kif3a, 1.13 (active).
For CGCAGACAGUUUGAGGCUGTT against 1700034P14Rik, the z-score is -0.696.
As for GGAACAGAAAGCUAUGGAUTT against Surf6, the z-score is -0.706.
Consider “GGAAGUCCGUUUUUAAGAATT against 4732429I09Rik”, for which the z-score was -0.792.
Turning to GAUUCCACGCCAAUUCAUCTT against Ccl3, the z-score is -1.53.
GCCGGUUUCAGUUAAAGAGTT against Pccb: the z-score is 2.26.
In the case of “GCAUUCGGCUGAGAAGAUGTT against Foxb2” it was -1.8; in that of UCAAACUAGGUGCUGUUGUTT against Olfr584, -1.11 (active).
As to GCACGAAGAACCACACAAGTT against 5830484A20Rik, the z-score was -0.63.
In the case of GCAAAAAUUAUGCAGAGCATT against Olfr1443 it was 2.55.
GCUCUCAUUAGCAUUAUCGTT against Gria1: the z-score was -0.366 (active).
The figure for GCAAUCAUUAAGCAGAUCATT against Prkce is -2.49.
